Data from the supplement of paper PMC12350171.
Where a name gives a salt, the structure may show the parent alone. Unmarked numbers belong to inactive results.

What was measured:
Conditions in all cases: 20 µM
[1] = system: Salmonella enterica typhimurium; experiment: growth AUC normalised to DMSO control (fraction of control); higher = less growth inhibition, active = hit call of the paper
In short: (§1)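 Three biological replicates were carried out, with OD578 read hourly for 24 h. Before inoculation at a starting OD578 of 0.01, pathogens were passaged anaerobically twice; plates were pre-reduced mGAM containing 20 μM compound and 1% DMSO, sealed with breathable membranes, and the Haemophilus parainfluenzae medium carried added hemin and NAD. Area under each growth curve was calculated by the trapezoidal rule up to the exponential-to-stationary transition and normalised to DMSO controls on the same plate.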

Shigella flexneri = experiment: as above
In short: as §1

Vibrio cholerae = experiment: as above
In short: as §1

[2] = system: Yersinia pseudotuberculosis; experiment: as above
In short: as §1

P. vulgatus RND KO = experiment: growth AUC normalised to DMSO control (median) (fraction of control); higher = less growth inhibition, active = hit call of the paper
In short: (§2)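 For normalised area under the curve, growth curves were truncated at entry into stationary phase, integrated by the trapezoidal rule and divided against vehicle wells on the same plate. The curves came from strains passaged twice overnight without oxygen and then grown in mGAM in 96-well plates at a starting OD578 of 0.01. Each well held an approved-drug library compound at 20 μM with 1% DMSO, and OD578 was read hourly for 24 h in an anaerobic incubator. Values are medians of three biological replicates.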

P. vulgatus WT = experiment: as above
In short: as §2

[3] = system: S. enterica typhimurium WT; experiment: as above
In short: as §2

[4] = system: S. enterica typhimurium tolC KO; experiment: as above
In short: as §2
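Wherever growth AUC normalised to DMSO control (median) is given: active when median AUC fell below 0.1.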

| SMILES | growth AUC normalised to DMSO control [1] | growth AUC normalised to DMSO control (Shigella flexneri) | growth AUC normalised to DMSO control (Vibrio cholerae) | growth AUC normalised to DMSO control [2] | growth AUC normalised to DMSO control (P. vulgatus RND KO) | growth AUC normalised to DMSO control (P. vulgatus WT) | growth AUC normalised to DMSO control [3] | growth AUC normalised to DMSO control [4] |
| --- | --- | --- | --- | --- | --- | --- | --- | --- |
| CN(C)CCCN1c2ccccc2CCc2ccccc21 [Imipramine hydrochloride] | 0.998 | 0.994 | 0.935 | 1.01 | 1 | 0.998 | 1.02 | 0.984 |
| CCC(=O)OCC(=O)[C@@]1(OC(=O)CC)[C@@H](C)C[C@H]2[C@@H]3CCC4=CC(=O)C=C[C@]4(C)[C@@]3(Cl)[C@@H](O)C[C@@]21C [Beclomethasone dipropionate] | 0.99 | 0.956 | 0.965 | 1.01 |  | 0.972 | 1.01 | 0.975 |
| CC(C)NNC(=O)c1ccncc1 [Iproniazide phosphate] | 1.01 | 1 | 0.997 | 1.02 | 1.02 | 1.03 | 1.02 | 0.992 |
| CN1CCC(=C2c3ccccc3Sc3ccccc32)CC1 [Pimethixene maleate] | 0.988 | 0.948 | 0.853 | 1.02 | 0.812 | 0.776 | 1 | 0.956 |
| CC1(C)O[C@@H]2C[C@H]3[C@@H]4C[C@H](F)C5=CC(=O)C=C[C@]5(C)[C@H]4[C@@H](O)C[C@]3(C)[C@]2(C(=O)CO)O1 [Flunisolide] | 1.01 | 1.05 | 1.06 | 0.984 | 1.03 | 1.05 | 1 | 1.01 |
| CCOC(=O)O[C@]1(C(=O)COC(=O)CC)CC[C@H]2[C@@H]3CCC4=CC(=O)C=C[C@]4(C)[C@H]3[C@@H](O)C[C@@]21C [Prednicarbate] | 1.01 | 1.03 |  | 1 | 1 | 1.04 | 0.992 | 0.967 |
| Cc1cc(N)c2ccccc2[n+]1CCCCCCCCCC[n+]1c(C)cc(N)c2ccccc21 [Dequalinium dichloride] | 0.989 | 0.939 | 0.96 | 0.932 (active) | 0.0354 (active) | 0.0484 (active) |  | 0.503 |
| CC1(C)O[C@@H]2C[C@H]3[C@@H]4CCC5=CC(=O)CC[C@]5(C)[C@@]4(F)[C@@H](O)C[C@]3(C)[C@]2(C(=O)CCl)O1 [Halcinonide] | 1 | 1.03 | 0.99 | 1 | 0.993 | 1 | 1.02 | 0.967 |
| O=C(O)COCCN1CCN(C(c2ccccc2)c2ccc(Cl)cc2)CC1 (stereo unspecified) [Cetirizine dihydrochloride] | 1 | 0.994 | 0.988 | 0.981 | 1 | 1.01 | 1.01 | 0.994 |
| Cc1onc(-c2c(F)cccc2Cl)c1C(=O)N[C@@H]1C(=O)N2[C@@H]1SC(C)(C)[C@@H]2C(=O)O [Flucloxacillin sodium] | 0.993 | 1.01 | 0.999 | 0.989 |  | 0.132 | 1.02 | 0.0123 (active) |
| C[C@]1(Cn2ccnn2)[C@H](C(=O)O)N2C(=O)C[C@H]2S1(=O)=O [Tazobactam] | 0.986 | 0.976 | 0.972 | 0.99 |  | 0.57 | 0.99 | 1 |
| Cc1onc(-c2ccccc2Cl)c1C(=O)N[C@@H]1C(=O)N2[C@@H]1SC(C)(C)[C@@H]2C(=O)O [Cloxacillin sodium salt] | 1.01 | 1 | 0.99 | 1.01 |  |  | 0.994 | 0.0356 (active) |
| CN(C)CCOC(C)(c1ccccc1)c1ccccn1 (stereo unspecified) [Doxylamine succinate] | 0.982 | 1.01 | 1 | 0.996 | 0.981 | 0.993 | 0.986 | 0.999 |
| O=C(O)[C@H]1/C(=C/CO)O[C@@H]2CC(=O)N21 [Clavulanate potassium salt] | 1.01 | 1.03 | 1.08 | 1.03 |  | 1.12 | 0.995 | 0.999 |
| O=c1cc(-c2ccc(O)c(O)c2)oc2cc(O)cc(O)c12 [Luteolin] |  | 1 | 0.976 | 0.978 | 0.987 | 1.02 | 0.993 | 0.878 |
| CCCC(=O)Nc1ncnc2c1ncn2[C@@H]1O[C@@H]2COP(=O)(O)O[C@H]2[C@H]1OC(=O)CCC [Bucladesine sodium salt] |  | 1 | 1.01 | 0.998 | 1.02 | 1.01 | 1.01 | 1.01 |

| SMILES | growth AUC normalised to DMSO control [1] | growth AUC normalised to DMSO control (Shigella flexneri) | growth AUC normalised to DMSO control (Vibrio cholerae) | growth AUC normalised to DMSO control [2] | growth AUC normalised to DMSO control (P. vulgatus RND KO) | growth AUC normalised to DMSO control (P. vulgatus WT) | growth AUC normalised to DMSO control [3] | growth AUC normalised to DMSO control [4] |
| --- | --- | --- | --- | --- | --- | --- | --- | --- |
| CCOc1ccccc1OCC1CNCCO1 (stereo unspecified) [Viloxazine hydrochloride] | 0.997 | 0.979 | 0.987 | 0.961 | 1 | 0.985 | 0.99 | 0.995 |
| CC(=O)S[C@@H]1CC2=CC(=O)CC[C@]2(C)[C@H]2CC[C@@]3(C)[C@@H](CC[C@@]34CCC(=O)O4)[C@H]12 [Spironolactone] | 0.983 | 0.981 | 0.954 | 1.02 | 1.02 | 1.02 | 0.998 | 0.981 |
| CC(=O)[C@H]1CC[C@H]2[C@@H]3CCC4=CC(=O)CC[C@]4(C)[C@H]3CC[C@]12C [Progesterone] |  | 1.01 | 1 | 1 | 0.0182 (active) | 0.612 | 1.02 | 0.918 |
| NC(=O)c1cc[n+](CC2=C(C(=O)[O-])N3C(=O)[C@@H](NC(=O)[C@@H](c4ccccc4)S(=O)(=O)O)[C@H]3SC2)cc1 [Cefsulodin sodium salt] | 0.944 | 0.999 | 0.976 | 0.865 (active) |  | 0.983 | 1 | 0.978 |
| COc1ccc2c(c1)c(CC(=O)O)c(C)n2C(=O)c1ccc(Cl)cc1 [Indomethacin] |  | 0.966 | 0.448 (active) | 1 | 0.967 | 1.01 | 1.01 | 0.974 |
| C[C@@H](O)[C@H]1C(=O)N2C(C(=O)O)=C(SCCNC=N)C[C@H]12 [Imipenem] | 1.02 | 0.63 (active) | 1 | 0.967 |  |  | 1 | 0.996 |
| O=C(O)c1cccnc1 [Niacin] |  | 1.02 | 1.06 | 0.993 | 1.05 | 1.09 | 1.02 | 0.985 |
| CC(=O)Oc1ccc(C(c2ccc(OC(C)=O)cc2)c2ccccn2)cc1 [Bisacodyl] |  | 1.01 | 0.991 | 1.01 | 1.02 | 1.04 | 1.01 | 1.01 |
| CCN1CCN(C(=O)N[C@@H](C(=O)N[C@@H]2C(=O)N3[C@@H]2SC(C)(C)[C@@H]3C(=O)O)c2ccccc2)C(=O)C1=O [Piperacillin sodium salt] |  | 0.098 (active) | 0.63 (active) | 0.291 (active) | 0.0135 (active) | 0.0163 (active) | 0.734 | 0.00671 (active) |
| O=c1[nH]c(=O)n([C@H]2C[C@H](O)[C@@H](CO)O2)cc1C(F)(F)F [Trifluridine] |  | 1.01 | 1.05 | 0.997 | 0.13 | 0.123 | 0.964 | 0.958 |
| Nc1nc2ccc(OC(F)(F)F)cc2s1 [Riluzole hydrochloride] | 1.01 | 0.993 | 0.937 | 0.984 | 0.999 |  | 0.979 | 0.976 |
| COC1=CC(=O)C[C@@H](C)[C@]12Oc1c(Cl)c(OC)cc(OC)c1C2=O [Griseofulvin] |  | 0.998 | 0.99 | 1.03 | 0.99 | 0.976 | 1 | 0.996 |
| Cc1onc(-c2ccccc2)c1C(=O)N[C@@H]1C(=O)N2[C@@H]1SC(C)(C)[C@@H]2C(=O)O [Oxacillin sodium] | 0.975 | 1.03 | 0.961 | 0.908 (active) |  | 0.151 | 0.994 | 0.0924 (active) |
| O=C(O)c1cc(/N=N/c2ccc(S(=O)(=O)Nc3ccccn3)cc2)ccc1O [Sulfasalazine] |  | 1.01 | 1.01 | 0.99 | 1 | 1.02 | 1.01 | 1.01 |
| CCn1cc(C(=O)O)c(=O)c2cnc(N3CCNCC3)nc21 [Pipemidic acid] |  | 0.113 (active) | 0.0338 (active) | 0.0731 (active) | 1.02 | 0.996 | 0.107 | 0.04 (active) |
| CC(C)OC(=O)C(C)(C)Oc1ccc(C(=O)c2ccc(Cl)cc2)cc1 [Fenofibrate] |  | 0.971 | 1 | 0.992 | 0.996 | 1.01 | 1 | 0.94 |
